AmpC detergent: blocks E. coli AmpC beta-lactamase in detergent assay; Potency, µM (doses to about 114 µM), inactives show top-dose activity change, negative = inhibition, actives largely listed as inhibitors; P00811; 370,000 tested, 0.041% active; AmpC hydrolysis of nitrocefin, absorbance 480 nm, 0.01% Triton; AID 485294;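 also: 0% = no-compound wells and -100% = no-enzyme wells; nearly all actives have a fitted effect of over 25% in size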
Target sequence (P00811 whole entry, looked up): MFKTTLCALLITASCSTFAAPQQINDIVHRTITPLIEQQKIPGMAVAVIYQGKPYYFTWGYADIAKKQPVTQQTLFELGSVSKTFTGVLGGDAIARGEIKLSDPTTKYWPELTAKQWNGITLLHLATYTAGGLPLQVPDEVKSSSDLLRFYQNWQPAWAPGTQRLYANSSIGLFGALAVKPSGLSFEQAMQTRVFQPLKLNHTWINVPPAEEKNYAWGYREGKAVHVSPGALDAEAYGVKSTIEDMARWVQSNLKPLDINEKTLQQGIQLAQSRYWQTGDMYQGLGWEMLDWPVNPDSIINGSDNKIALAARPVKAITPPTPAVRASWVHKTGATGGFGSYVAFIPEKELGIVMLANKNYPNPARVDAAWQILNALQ
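AmpC (5.3 nM in the dispensed reagent) in 20 mM phosphate pH 7.0 with 0.01% (detergent screen) or 0.0001% Triton X-100 was preincubated with compounds for 15 min at room temperature. Nitrocefin was then added from an 800 uM solution, and hydrolysis was followed at 480 nm.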
AMA1-RON2 inh: inhibitors of Plasmodium falciparum AMA1-RON2 interaction. AlphaScreen AMA1-biotinylated RON2 peptide binding. Potency, µM (titrated, usually from 58.2 µM), for the others: at the top dose activity change, negative = inhibition, hits mostly inhibitors. 360,000 tested, 0.2% active. AID 720542;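 also: 0% = vehicle wells and -100% = peptide control; nearly all actives have a fitted effect of over 45% in size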
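AMA1 (3D7) with his tag at 25 nM final met compounds first, then biotinylated RON2 peptide at 25 nM; detection used donor plus acceptor beads, 10 µg/mL apiece, read by AlphaScreen after 30 min at room temperature.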
FBPA Giardia inh: blocks Giardia fructose-bisphosphate aldolase activity. A8B2U2. purified Giardia FBPA. Potency, µM (doses to about 59.6 µM), without a hit: top-dose activity, negative = inhibition, most hits filed as inhibitors. 290,000 tested, 0.71% active. AID 2451; also: nearly all actives have a fitted effect of over 55% in size
Target sequence (A8B2U2 whole entry, looked up): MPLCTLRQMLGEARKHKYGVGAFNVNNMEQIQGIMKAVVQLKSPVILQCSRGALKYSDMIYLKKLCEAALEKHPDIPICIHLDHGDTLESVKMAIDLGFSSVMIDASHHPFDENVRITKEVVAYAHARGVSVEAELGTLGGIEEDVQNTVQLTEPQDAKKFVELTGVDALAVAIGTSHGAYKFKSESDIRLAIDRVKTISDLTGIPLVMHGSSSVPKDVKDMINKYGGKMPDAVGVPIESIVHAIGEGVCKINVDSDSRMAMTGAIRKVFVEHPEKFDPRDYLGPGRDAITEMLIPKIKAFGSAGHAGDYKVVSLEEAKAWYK
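Giardia FBPA (40 nM reagent) was preincubated 10 min at RT with compound (up to 57.5 uM final), then substrate plus GAPDH/TPI/NAD/arsenate coupling system with diaphorase/resazurin was added; resorufin fluorescence (525/598 nm) was read after 20 min.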
AmpC no deterg: inhibitors of E. coli AmpC beta-lactamase without detergent. P00811. AmpC nitrocefin hydrolysis, absorbance 480 nm, 0.0001% Triton. Potency, µM (titrated, usually from 57.1 µM), without a hit: top-dose activity change, negative = inhibition, hits mostly inhibitors. 330,000 tested, 0.52% active. AID 485341;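 also: plate controls were no compound for no effect and no enzyme for full effect; nearly all actives have a fitted effect of over 20% in size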
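20 mM phosphate pH 7.0 + 0.01% (detergent screen) or 0.0001% Triton X-100; 5.3 nM AmpC reagent; cpd preinc 15 min RT; nitrocefin (800 uM stock) to start; A480 q20 s × 4 min; Activity was normalised to no-enzyme and no-compound control wells.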
Active calls of the source: *; ? = inconclusive; . = no result given; [ ] = another dose, or the depositor's remark. Only some compounds are listed: those with a hit (about 1.1% of all), similar ones and a draw of the others. Calls follow the shape of the dose curve; as a rule, active = well fitted curve in the direction sought with a large enough effect; inconclusive = small, poorly fitted or top-dose-only effect, or another doubt; inactive = no such curve, though single readings can be large; an effect the other way counts as inactive or inconclusive. Unless noted, % is scaled to controls: 0 for no effect and ±100 for the full control effect; potency is read from the fitted curve at half-maximal effect.

SMILES	AmpC detergent	AMA1-RON2 inh	FBPA Giardia inh	AmpC no deterg
O=C(CSc1nc2ccc(NC(=O)c3ccccc3C(=O)O)cc2s1)Nc1ccc(F)c([N+](=O)[O-])c1	-8%	-20%	-4%	18µM*
Cc1cccc(C(C)C)c1NC(=O)COC(=O)c1cccc(S(=O)(=O)N2CCc3ccccc3C2)c1	-6%	-8%	1%	7.9µM*
CN1c2ccc([N+](=O)[O-])cc2CC2(C(=O)NC(=O)N(c3ccccc3)C2=O)C1c1ccccc1 (centres undefined)	-14%	11%	-3%	-16%
O=C(O)c1ccc2c(c1)C1C(Cl)C(Sc3ccccc3[N+](=O)[O-])CC1C(c1cccc([N+](=O)[O-])c1)N2 (centres undefined)	-14%	-29%	-15%	18µM*
Cn1ccc2c(-c3cccc4ccccc34)cc3c(c21)C1CCC3C1 (centres undefined)	.	25%	.	.
Cc1cccc2sc(NNC(=O)c3ccc(S(=O)(=O)N4CCCC(C)C4)cc3)nc12 (centres undefined)	?	52%	-26%	-27%
CCN(CC)S(=O)(=O)c1ccc(C(=O)NCc2ccc3[nH]c4c(c3c2)CCCC4)cc1	-13%	-13%	-5%	25µM*
O=C(CSc1nnc(SCc2ccccc2)s1)N/N=C/C=C/c1ccco1	?	13%	-21%	11µM*
COc1ccc(-c2nc(CN3CCC(C(=O)NCCCN4CCN(c5ccccc5F)CC4)CC3)c(C)o2)cc1OC	17%	.	.	.
O=C1C(Nc2ccccc2)=CC(=O)c2ncccc21	.	.	-17%	.
C/C(Cn1nnc([N+](=O)[O-])n1)=N\NC(=O)c1ccccc1O	4%	71%	18µM*	-30%
CC1C/C(=C/c2cccs2)C(=O)/C(=C/c2cccs2)C1 (centres undefined)	-11%	?	-5%	-20%
C=CCSC1=N/C(=C\c2sccc2C)C(=O)S1	-1%	49%	-9%	-28%
COc1ccc(NC(=O)CCl)cn1	2%	.	2.8µM*	-15%
Cc1nc(CSc2nsc(/C=C/N(C)C)c2C#N)cs1	0%	-11%	?	20µM*
Cc1cccc(C)c1NC(=O)N1CCC(C(N)=O)(N2CCCCC2)CC1	23%	.	.	.
Cc1ccc(NC(=S)Nc2ccccn2)cc1C	-3%	48%	-9%	-38%
COc1cc(/C=C2\SC(N)=NC2=O)ccc1OCC(=O)Nc1ccc(C)cc1	?	10%	-2%	10µM*
COC(=O)c1ccc(NC(=O)CC2C(=O)N(c3ccccc3)C(=O)N2C2CCCC2)cc1 (centres undefined)	-2%	.	.	.
CCn1c(C)c(C2=CCN(S(=O)(=O)c3ccccc3)CC2)c2ccccc21	0%	-30%	0%	18µM*
Cc1cc(=O)oc2c(O)c(O)ccc12	.	102%	7.1µM*	.
N#Cc1ccc(C=NN2CCCCCC2)cc1	.	28µM*	.	.
O=C(Cc1ccc(S(=O)(=O)N2CCOCC2)s1)Nc1ccc2c(c1)CCC2	-12%	-5%	-1%	-19%
COc1ccc(CCN2C(=O)COc3ccccc3C2C(=O)NCc2ccccc2)cc1OC (centres undefined)	.	-5%	.	.
COc1ccccc1N1CCN(C(c2cc3ccc(C)cc3[nH]c2=O)c2nnnn2C2CCCC2)CC1 (centres undefined)	?	7%	28µM*	16%
SMILES	AmpC detergent	AMA1-RON2 inh	FBPA Giardia inh	AmpC no deterg
CCOC(=O)N1CCC(NC(=O)CN2C(=O)CSc3ncccc32)CC1	8%	2%	-2%	28µM*
CN(C)CCN1CCN(C2CN(Cc3ccc(F)cc3)S(=O)(=O)C2)CC1 (centres undefined)	.	25%	.	.
O=C(CC1OC(=O)c2ccccc21)Nc1cc(Cl)ccc1N1CCOCC1 (centres undefined)	.	0%	.	7%
Nc1ccc(O)c(C(=O)O)c1	.	.	3.5µM*	.
CCCC(=O)NC(C)c1nc2ccccc2[nH]1 (centres undefined)	-3%	8%	-4%	-4%
Cc1ccc(S(=O)(=O)NC(CC(=O)N2CCOCC2)c2ccco2)cc1 (centres undefined)	5%	-1%	1%	0.14µM*
Cc1cccc2sc(NNC(=O)c3ccc(S(=O)(=O)N4CCc5ccccc5C4)cc3)nc12	-9%	36%	?	14µM*
COc1ccc(Oc2nc(SC)nc3ccccc23)cc1	1%	14%	-2%	0.16µM*
CC1CN(CCOc2ccccc2C(C)C)CC(C)O1 (centres undefined)	-5%	20µM*	?	31%
Cc1cccc(NC(=O)c2ccc(N(Cc3ccccc3)S(C)(=O)=O)cc2)c1	3%	.	.	.
CC(=O)NN1C(=O)/C(=C/c2ccc(Br)o2)SC1=S	-14%	32µM*	?	-17%
CCCNC(=O)C1(C)CCN(CCC(=O)c2ccc(Br)cc2)C1 (centres undefined)	.	-1%	.	.
COc1cc(C)c(NC(c2ccccc2)c2ccccc2)cc1OC	-6%	35µM*	-5%	-6%
Cc1cccc(Nc2nnc(-c3ccc(C)c(S(=O)(=O)N4CCOCC4)c3)c3ccccc23)c1	-3%	.	.	.
Cc1ccn2c(Nc3ccc4c(c3)OCO4)c(-c3ccc(C)o3)nc2c1	1%	.	.	.
C=CCOc1ccc(C(c2c(C(=O)O)[nH]c3ccccc23)c2c(C(=O)O)[nH]c3ccccc23)cc1	5%	-11%	18%	22µM*
COCCN1C(=O)CSCC1(C)C(=O)NC(C)C (centres undefined)	.	2%	.	.
Cc1cc(C(=O)N/N=C/c2ccc(Cl)c([N+](=O)[O-])c2)c(C)n1-c1ccc(F)cc1	-9%	8%	?	16µM*
O=C(NC1CCCc2ccccc21)c1ccc(=O)[nH]c1 (centres undefined)	-11%	0%	6%	9%
Clc1ncnc2c1oc1ccccc12	1%	3%	2%	0.28µM*
CCCCN(CC)c1nc(-c2ccccc2F)nc2ccccc12	9%	.	.	.
O=C(Nc1cccc(C(F)(F)F)c1)C1Cc2c(-c3ccccc3)ccnc2O1 (centres undefined)	.	-1%	.	.
Cc1nc(SCC(=O)NC2CC2)c2c(C)c(C)sc2n1	4%	-4%	5%	-6%
CC1(C(=O)NS(=O)(=O)C2CC2)CCCN(C(=O)c2cccc(Cl)c2)C1 (centres undefined)	.	12%	.	.
Cc1cccc(/C=C/C(=O)c2ccc(NC3=NCCCS3)cc2)c1	-1%	-22%	-4%	-28%
SMILES	AmpC detergent	AMA1-RON2 inh	FBPA Giardia inh	AmpC no deterg
CCc1ccc(C(=O)CSc2ncn[nH]2)cc1	-12%	-6%	?	-22%
CCn1c(SCC(=O)Nc2ccc3c(c2)OCO3)nc2c(c1=O)SC(C)C2 (centres undefined)	-1%	-1%	4%	2.8µM*
Cc1cn(C)c(CC(=O)NCc2ccccc2Cl)c1C(=O)O	-6%	.	.	.
Cc1ccc(S(=O)(=O)c2cn(CC(=O)Nc3ccc4c(c3)OCO4)c3ccc(C)cc3c2=O)cc1	-7%	.	.	.
CC(C)=CCC[C@H](C)C[C@@H]1Cc2[nH][nH]c(=O)c2[C@H](c2ccc(F)cc2)O1	.	102%	.	.
CCC(C)(NC(=O)c1ccc(=O)[nH]c1)C(=O)NC1CCCC1 (centres undefined)	?	3%	3%	2.8µM*
